Measured values taken from PubChem BioAssay AID1159580 (chemical genetic matrix, 2015).
About 2,000 (36%) of roughly 5,500 compounds were called active. Another 18% or so got no clear call; they are omitted. No stated cut-off is given here; in the data, active means normalized growth mostly below about 0.91 (no sharp cut-off); inconclusive means no clear call, values can overlap the other calls; inactive means mostly above about 0.92. The list shows a part of the results.

Experiment: chemical genetic growth profiling, strain panel (AID 1159580);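 further: tested at 20 µM; growth read once vehicle control cultures reached saturation at 30 °C; 1 = growth at the plate median or of vehicle wells; lower values mean less growth of the strain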
Settings: S. cerevisiae deletion strains, growth OD

Measured: normalized growth

O=[N+]([O-])c1ccc2oc(C(O)c3cccc(Cl)c3)cc2c1 (stereo unspecified)
inactive: locus YAR019C, strain CDC15, active compounds read low 0.947 | locus YBL105C, strain PKC1, active compounds read low 0.948 | locus YBR135W, strain CKS1, active compounds read low 0.943 | locus YBR136W, strain MEC1, active compounds read low 0.957 | locus YBR160W, strain CDC28, active compounds read low 0.947 | locus YDL017W, strain CDC7, active compounds read low 0.949 | locus YDL028C, strain MPS1, active compounds read low 0.954 | locus YDL101C, strain DUN1, active compounds read low 0.937 | locus YDL108W, strain KIN28, active compounds read low 0.949 | locus YDL132W, strain cdc53, active compounds read low 0.936 | locus YDL214C, strain PRR2, active compounds read low 0.942 | locus YDR052C, strain DBF4, active compounds read low 0.953 | locus YDR054C, strain cdc34, active compounds read low 0.951 | locus YDR226W, strain ADK1, active compounds read low 0.952 | locus YDR477W, strain SNF1, active compounds read low 0.957 | locus YER123W, strain YCK3, active compounds read low 0.94 | locus YER133W, strain GLC7, active compounds read low 0.96 | locus YFL009W, strain cdc4, active compounds read low 0.945 | locus YFL029C, strain CAK1, active compounds read low 0.946 | locus YFR003C, strain YPI1, active compounds read low 0.948 | locus YFR019W, strain FAB1, active compounds read low 0.931 | locus YFR028C, strain CDC14, active compounds read low 0.949 | locus YGR040W, strain KSS1, active compounds read low 0.964 | locus YGR052W, strain FMP48, active compounds read low 1.05 | locus YGR092W, strain DBF2, active compounds read low 0.907 | locus YHR030C, strain SLT2, active compounds read low 1.08 | locus YHR079C, strain IRE1, active compounds read low 1.02 | locus YHR082C, strain KSP1, active compounds read low 1.06 | locus YHR205W, strain SCH9, active compounds read low 0.931 | locus YIL147C, strain SLN1, active compounds read low 0.96 | locus YJL095W, strain BCK1, active compounds read low 1.04 | locus YJL128C, strain PBS2, active compounds read low 0.91 | locus YJL157C, strain FAR1, active compounds read low 0.932 | locus YJR016C, strain ILV3, active compounds read low 0.954 | locus YJR066W, strain TOR1 (second series), active compounds read low 0.93 | locus YJR066W, strain TOR1, active compounds read low 1.09 | locus YKL048C, strain ELM1, active compounds read low 0.93 | locus YKL067W, strain YNK1, active compounds read low 0.942 | locus YKL101W, strain HSL1, active compounds read low 0.934 | locus YKL193C, strain SDS22, active compounds read low 0.946 | locus YKL203C, strain TOR2, active compounds read low 1.03 | locus YLR113W, strain HOG1, active compounds read low 0.893 | locus YLR133W, strain CKI1, active compounds read low 0.935 | locus YLR403W, strain SFP1, active compounds read low 0.939 | locus YML070W, strain DAK1, active compounds read low 0.94 | locus YMR001C, strain CDC5, active compounds read low 0.945 | locus YMR205C, strain PFK2 (second series), active compounds read low 0.944 | locus YMR277W, strain FCP1, active compounds read low 0.952 | locus YNL006W, strain LST8, active compounds read low 0.954 | locus YNL020C, strain ARK1, active compounds read low 0.929 | locus YNL161W, strain CBK1, active compounds read low 0.956 | locus YNL183C, strain NPR1, active compounds read low 1.04 | locus YNL207W, strain RIO2, active compounds read low 0.944 | locus YNL222W, strain SSU72, active compounds read low 0.947 | locus YNL307C, strain MCK1 (second series), active compounds read low 0.925 | locus YOL078W, strain AVO1, active compounds read low 0.946 | locus YOL136C, strain PFK27, active compounds read low 0.95 | locus YOR061W, strain CKA2, active compounds read low 0.922 | locus YOR119C, strain RIO1, active compounds read low 0.992 | locus YOR231W, strain MKK1, active compounds read low 1.01 | locus YOR329C, strain SCD5, active compounds read low 0.948 | locus YPL031C, strain PHO85, active compounds read low 0.953 | locus YPL153C, strain RAD53, active compounds read low 0.955 | locus YPL204W, strain HRR25, active compounds read low 0.954 | locus YPL209C, strain IPL1, active compounds read low 0.946 | locus YPL256C, strain CLN2, active compounds read low 0.996 | locus YPR025C, strain CCL1, active compounds read low 0.953 | locus YPR106W, strain ISR1, active compounds read low 0.961 | locus YPR111W, strain DBF20, active compounds read low 0.948 | strain NNK1, active compounds read low 0.934 | strain TSCII, active compounds read low 0.944
